Our source for the inhibition values is PubChem BioAssay AID463213 (Sanford-Burnham Center for Chemical Genomics, 2010).

Each structure is given as a SMILES string. Among all 7,400 compounds or so, about 4,100 (55%) were called active. The set was probably picked from earlier hits. Only a sample is shown. A number with no mark means an inactive call.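 The calls were made as follows: active = inhibition of yeast growth at or above a set limit in either of two repeat tests at 20 µM; inactive = the rest.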

A short description of this assay: tim10-1 ts yeast growth inhibition, retested – single concentration, luminescence, S. cerevisiae, confirmation (AID 463213).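 Also: tim10-1 mutant grown at permissive 25 °C to find synthetic lethal compounds; 0% = DMSO yeast wells and 100% = medium wells without yeast.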 The note with it: S. cerevisiae tim10-1 ts strain growth, BacTiter-Glo, 24 h; at 20 µM; active compounds read high.
As to `C/C(=N/NC(=O)c1cc(Cl)ccc1O)C12CC3CC(CC(C3)C1)C2`, the inhibition was 34.1% (active).

Take `O=C(c1ccc(CSc2ccccc2)cc1)N1CCCCCC1`: the inhibition was 26.4%.

For the compound `COc1ccc(C(=O)Nc2ccc(-n3nncc3C(C)(C)C)cc2)cc1`, the inhibition is 38.6% (active).

For `CCC(=O)Nc1nc2ccccc2n1Cc1ccccc1C`, the inhibition is 18%.

Take `O=C(Cc1ccc(Cl)c(Cl)c1)Nc1ccc(SC(F)F)cc1`: the inhibition was 35.9% (active).

`FC(F)(F)c1cccc(NC(=S)Nc2cccc(Cl)c2)c1`: the inhibition was 21.2%.

As for `COc1ccccc1CNC(=O)c1ccc(SC)cc1OC`, the inhibition is 20.9%.

Regarding `CC(C)NC(=O)/C(C#N)=C\c1ccc(N(C)C)c(Br)c1`, the inhibition was 46.5% (active).

Consider `COC(=O)c1c(NC(=O)COc2ccc(Cl)cc2Cl)sc2c1CC(C)(C)NC2(C)C`, for which the inhibition is 14.3%.

For `O=C(Oc1ccc(-c2nc(-c3ccccn3)no2)cc1)c1ccccc1`, the inhibition was 30.3%.

As for `O=S(=O)(Nc1ccc(O)c2ccccc12)c1ccc(OC(F)(F)F)cc1`, the inhibition is 32.2% (active).

In the case of `Cc1ccc(C(=O)NC(=S)Nc2ccccc2C)cc1`, the inhibition was 29.8% (active).

Consider `CCN1CCN(C(c2cccnc2)c2cc(Cl)c3cccnc3c2O)CC1` (stereo not given), for which the inhibition was 34% (active).

Take `Cc1ccc(Nc2nc(-c3ccc(O)cc3O)cs2)nc1`: the inhibition was 27.6% (active).

On to `CCC(=O)N1CCc2cc(S(=O)(=O)NC(C(=O)N3CCc4ccccc4C3)C(C)C)ccc21` (stereo not given), for which the inhibition is 22.2%.

As to `CCOc1cccc(-c2nn3c(-c4ccccn4)nnc3s2)c1`, the inhibition is 39% (active).

Take `O=C(Nc1ccccc1)c1nnsc1S(=O)(=O)c1ccc(Cl)cc1`: the inhibition was 85.3% (active).

`CNC(=O)c1csc(Cc2c(Cl)sc3ccc(Cl)cc23)n1`: the inhibition was 20.5%.

On to `O=S(=O)(Nc1cccc(Oc2ccc(Cl)cc2)n1)c1ccc(F)cc1`, for which the inhibition is 45% (active).

In the case of `N/C(=N\OC(=O)CCc1ccccc1)c1ccc(Cl)cc1`, the inhibition was 57.7% (active).

As for `N/C(=N\OC(=O)c1cc(-c2ccccc2)nc2ccccc12)c1ccncc1`, the inhibition is 70.7% (active).

For the compound `CN=c1scc(-c2cc(OC)ccc2OC)n1/N=C/c1c(C)[nH]c2ccccc12`, the inhibition is 19.1%.

Regarding `CCCCCCCCCCCCCCCC(=O)OC/C=C(C)/C=C/C=C(C)/C=C/C1=C(C)CCCC1(C)C`, the inhibition was 17.2%.

As to `CCOC(=O)C(=Cc1ccccc1OC)C(=O)OCC`, the inhibition was 30.1% (active).

Turning to `CCOC(=O)c1ccccc1N1C(=O)C2Sc3[nH]c(=O)sc3C(/C=C/c3ccccc3)C2C1=O` (stereo not given), the inhibition was 15.4%.

For `O=[N+]([O-])c1ccc(N/N=C2/CCCCC2c2ccccn2)c([N+](=O)[O-])c1` (stereo not given), the inhibition was 38.6% (active).

In the case of `Cc1ccc(NC(=O)CN2CCC3(O)CCCCC3C2c2ccc3c(c2)OCO3)c(C)c1` (stereo not given), the inhibition is 37.5% (active).

`COc1cc(C(=O)Nc2nccs2)cc(OC)c1OC`: the inhibition is 29%.

Regarding `O=C(c1cccc(C(=O)N2CCN(c3ccc(F)cc3)CC2)c1)N1CCN(c2ccc(F)cc2)CC1`, the inhibition was 27%.

For `Cc1ccc(-c2cn3cc(C)ccc3n2)cc1`, the inhibition is 43.9% (active).

Regarding `Cc1ccc(Oc2nc(-c3ccccn3)nc3ccccc23)cc1`, the inhibition was 35.5% (active).

Turning to `O=C1c2cccc3c([N+](=O)[O-])ccc(c23)C(=O)N1CC1CCCO1` (stereo not given), the inhibition is 46.5% (active).

As for `COc1ccc(CS(=O)/C(Cl)=C(/Cl)C(=O)Nc2ccc(OC)nc2)cc1` (stereo not given), the inhibition was 34.8% (active).

In the case of `COc1ccc(S(=O)(=O)Nc2ccc(O)c(Sc3nc4ccccc4s3)c2)cc1`, the inhibition was 37% (active).

Consider `COC(=O)CCc1sc(Nc2ccc(Br)cc2)nc1-c1ccc(OC)cc1`, for which the inhibition was 19.9%.

For `Cc1ccc(C(=O)COc2cccc(NC(=O)c3ccco3)c2)cc1`, the inhibition is 5.8%.

In the case of `COc1ccc(N2C(=O)CC(Sc3n[nH]c(-c4ccc(C)cc4)n3)C2=O)cc1` (stereo not given), the inhibition was 24.7%.

On to `COc1ccc2c(c1)cc1n2CCN=C1NN`, for which the inhibition is 27.9%.

For `Cc1onc(NC(=O)c2ccc([N+](=O)[O-])o2)c1Br`, the inhibition is 45.9% (active).

Consider `CCNC(=S)N(CCc1c(C)[nH]c2ccc(C)cc12)Cc1ccco1`, for which the inhibition was 24.5%.

For the compound `COc1ccc(/C(N)=N/OC(=O)Cc2ccccc2)cc1`, the inhibition is 15.5%.

`COc1ccc(CCNCc2c(-c3ccccc3)n(C)c3ccccc23)cc1`: the inhibition was 19.6%.

With `O=C1Nc2ccc(Br)cc2/C1=N/N=C/C1=C(N2CCOCC2)C(=C\c2ccccc2)/CC1`, the inhibition is 59.5% (active).

Regarding `Cc1ccccc1OCC(=O)Nc1ccc(N2CCN(C(=O)C(C)C)CC2)c(Cl)c1`, the inhibition is 66.9% (active).

Consider `COc1cccc(-c2cc3nc4c(c(N5CCC6(CC5)OCCO6)n3n2)CCCC4)c1`, for which the inhibition is -1.05%.

`COc1ccc(C(=O)COC(=O)c2ccc([N+](=O)[O-])s2)cc1OC`: the inhibition was 50.6% (active).

Turning to `CN1c2ccccc2-c2nc3ccccc3n2C1c1ccco1` (stereo not given), the inhibition was 19.8%.

For `Cc1oc2c(c1C(=O)N1CCOCC1)C(=O)c1ccccc1C2=O`, the inhibition was 27.7% (active).

Take `O=[N+]([O-])c1ccc(N/N=C/c2ccccc2)cc1`: the inhibition is 27%.

In the case of `COc1ccc(C(=O)Nc2ccccc2C(=O)N/N=C/c2ccc(O)c(OC)c2)cc1`, the inhibition is 91.6% (active).

Consider `O=C1CC(c2ccccc2)=NN1c1ccc([N+](=O)[O-])cc1`, for which the inhibition was 23.8%.

In the case of `O=C(Nc1cccc(Cl)c1)c1cncn1-c1ccc(F)cc1`, the inhibition is 33% (active).

On to `O=C(Nc1ccccc1Cl)/C(Cl)=C(\Cl)S(=O)c1ccccc1` (stereo not given), for which the inhibition was 55% (active).

With `Cc1ccc(SC(CC(=O)c2ccc(C(C)(C)C)cc2)C(=O)O)cc1` (stereo not given), the inhibition was 38.5% (active).

For the compound `CC(C)(CCl)C(=O)Nc1ccc(Sc2ccc(F)cc2)cc1`, the inhibition is 51.8% (active).

Take `Cc1ccc2c(c1)c1ncnc(N3CCc4ccccc4C3)c1n2C`: the inhibition is 22.1%.

For the compound `CCOC(=O)Cc1csc(SCC(=O)NC(C)C23CC4CC(CC(C4)C2)C3)n1` (stereo not given), the inhibition is 40.4% (active).

For `O=C(CCc1ccccc1)Nc1ncc([N+](=O)[O-])s1`, the inhibition is 25%.

As for `COc1ccc(/C(N)=N/OC(=O)CCCc2ccccc2)cc1`, the inhibition is 48.1% (active).

As to `O=C(CCCN1C(=O)/C(=C/c2ccccc2)SC1=S)Nc1ccc(O)cc1`, the inhibition is 28.7% (active).
